ADAM17 inh = ADAM17 inhibition, QFRET primary screen; P78536; recombinant ADAM17, EDANS/DABCYL FRET peptide cleavage; inhibition, % at 6.95 µM; 0.83% of 370,000 active;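 active = inhibition above the mean of compounds lying between control limits plus 3 SD, set per campaign, cut at about 8.5% in these data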;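 note: 0% = DMSO-only wells as the low control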
Target sequence (P78536 215-824 limits assumed): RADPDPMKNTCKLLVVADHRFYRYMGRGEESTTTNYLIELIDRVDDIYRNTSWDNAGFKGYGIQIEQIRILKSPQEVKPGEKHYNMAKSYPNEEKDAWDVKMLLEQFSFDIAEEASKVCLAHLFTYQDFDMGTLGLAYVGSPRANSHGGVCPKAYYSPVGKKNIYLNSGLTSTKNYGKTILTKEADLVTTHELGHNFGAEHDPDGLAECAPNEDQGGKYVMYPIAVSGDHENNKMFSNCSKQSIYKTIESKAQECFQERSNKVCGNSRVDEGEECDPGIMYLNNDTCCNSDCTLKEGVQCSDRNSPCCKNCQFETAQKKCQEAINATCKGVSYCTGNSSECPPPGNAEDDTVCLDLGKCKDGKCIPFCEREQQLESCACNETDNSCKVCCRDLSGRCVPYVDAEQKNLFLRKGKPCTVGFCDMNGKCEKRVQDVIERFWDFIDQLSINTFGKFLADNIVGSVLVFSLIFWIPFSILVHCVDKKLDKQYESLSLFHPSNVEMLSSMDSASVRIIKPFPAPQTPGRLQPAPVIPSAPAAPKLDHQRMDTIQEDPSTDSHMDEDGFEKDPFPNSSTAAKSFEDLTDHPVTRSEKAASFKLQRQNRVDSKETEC
ADAM10 inh = inhibits human ADAM10; recombinant ADAM10, EDANS/DABCYL FRET peptide cleavage, 3 h; 0.62% of 370,000 active; inhibition, % at 7 µM;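 active = inhibition above a per-campaign cutoff equal to the mean of compounds falling between control-based bounds plus 3 SD, cut at about 20% in these data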;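 note: 0% = DMSO wells while the 100% control is not disclosed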
FAS-TE inh = FAS thioesterase (human) inhibition; P49327; recombinant FAS-TE, OMFH fluorogenic substrate, fluorescence endpoint; inhibition, % at 15 µM; 0.67% of 360,000 active; AID 602261;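 active = compounds whose normalised, plate-corrected inhibition of enzyme fluorescence in the single-dose primary screen is 50% or more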;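 note: 0% = DMSO with enzyme and 100% = substrate without enzyme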
GRIN3A LBD mod = modulates the human NR3A ligand-binding domain. NR3A LBD differential scanning fluorimetry, Tm shift; 0% = protein alone, 100% = glycine-bound protein. Tm shift relative to glycine control, % at 25 µM. AID 1259313. 2.5% of 340,000 active;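 active = melting temperature shift of at least 10% of the positive control shift, at one fixed dose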
KLK7 zymogen act = activates the human kallikrein-7 zymogen. 0.9% of 370,000 active. P49862. purified proKLK7, EDANS-DABCYL substrate fluorescence; 100% is mature enzyme control, 0% vehicle. AID 652039. activation, % at 7 µM;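 active = activation above the mean of all tested compounds plus 3 SD, computed per campaign excluding outliers beyond control limits, cut at about 13% in these data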
ADAM10 confirm = confirmation of inhibitors of human ADAM10. AID 743208. inhibition, % at 6.95 µM. 1% of 2,100 active. ADAM10 QFRET peptide cleavage, EDANS fluorescence. shares compounds with ADAM10 inh;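 active = inhibition above about 20% chosen separately for each screening run, limit read from the data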;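 note: 0% = DMSO wells and 100% = marimastat wells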
ADAM17 ctr = ADAM17 inhibition, counter-screen for ADAM10 exosite hits; shares compounds with ADAM10 inh; ADAM17 QFRET peptide cleavage, EDANS fluorescence; inhibition, % at 6.95 µM; 0.5% of 2,100 active;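 active = mean triplicate inhibition above the solvent-only control wells' mean plus 3 SD, cut at about 12% in these data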;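 note: 0% = DMSO wells and 100% = marimastat wells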
ADAM10 ctr = counter-screen for ADAM17 exosite inhibitors: inhibitors of human ADAM10; shares compounds with ADAM17 inh; recombinant ADAM10, EDANS/DABCYL FRET peptide cleavage, 3 h; inhibition, % at 6.95 µM; 47% of 2,900 active;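 active = mean inhibition over the triplicate runs exceeds the activity threshold set in the earlier primary screen, cut at about 20% in these data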;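 note: 0% = DMSO wells and 100% = marimastat wells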
ADAM17 confirm = confirmation of inhibitors of human ADAM17. shares compounds with ADAM17 inh. recombinant ADAM17, EDANS/DABCYL QFRET peptide cleavage. inhibition, % at 6.95 µM. 65% of 2,900 active;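 active = mean inhibition across replicates above the hit cutoff set in the primary screen, cut at about 8.5% in these data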;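 note: 0% = DMSO wells and 100% = marimastat wells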
An asterisk follows results filed as active; . = not tested or not shown. Hits are enriched below; roughly 4.6% of the tested compounds scored in any of these assays.

SMILES	ADAM17 inh	ADAM10 inh	FAS-TE inh	GRIN3A LBD mod	KLK7 zymogen act	ADAM10 confirm	ADAM17 ctr	ADAM10 ctr	ADAM17 confirm
CCC[C@H]1[C@@H](NC(=S)Nc2ccccc2Cl)CC[C@@]23CCCN2C(=O)CCC[C@@H]13	-0.7	3.2	.	.	.	.	.	.	.
O=C(CSc1ncn(-c2ccccc2)n1)Nc1nc(-c2ccccc2)cs1	0.0	1.9	15.6	5.7	0.2	.	.	.	.
Cc1ccc(S(=O)(=O)N/N=C/c2c(C)nn(-c3ccccc3)c2C)cc1	-0.1	0.1	4.8	-6.1	0.1	.	.	.	.
OC(c1ccccc1)(c1nc(-c2cccc(C(F)(F)F)c2)cs1)C(F)(F)F (stereo not given)	13.8*	26.0*	34.6	.	-0.1	16.1	4.5	35.2*	19.0*
C=C(C)C(=O)OCC(O)COc1ccc(C(C)(C)c2ccc(OCC(O)COC(=O)C(=C)C)cc2)cc1 (stereo not given)	9.5*	35.2*	25.0	-12.6	-0.1	7.6	1.9	33.1*	17.6*
C=CC[C@H](CC(=O)N(CCO)Cc1ccccc1)C(=O)N[C@@H](COC(=O)[C@@H](CC=C)CC(=O)OC(C)(C)C)Cc1c[nH]c2ccccc12	21.4*	37.1*	16.8	-11.4	0.5	2.8	0.7	28.7*	15.4*
CC1CCN(c2ccc(C(=O)NCc3ccco3)cc2[N+](=O)[O-])CC1	9.0*	22.8*	12.1	-7.3	0.7	1.4	0.6	7.9	7.4
c1ccc(-c2nc3ccccc3nc2-c2ccc(CN3CCC4(CC3)CNc3ccccc34)cc2)cc1	-0.4	-3.5	.	.	-0.1	.	.	.	.
COc1cccc(C(=O)N(CCN2CCOCC2)Cc2ccc(OC)c(OC)c2)c1	7.2	4.4	.	.	-0.6	.	.	.	.
C=CCC[C@@H](Cc1ccc(F)cc1)C(=O)OC[C@@H](NC(=O)[C@@H](CC=C)CC(=O)N(CCO)Cc1ccccc1)c1ccccc1	26.2*	46.6*	19.8	-8.8	0.3	7.0	3.0	44.1*	22.4*
CCCCCCCCCCSc1n[nH]c(N)n1	18.9*	45.1*	17.2	-28.8	-0.1	1.6	1.1	17.5	10.1*
CCC(NC(=O)CN1CCN(c2cccc(OC)c2)CC1)c1ccccc1 (stereo not given)	-3.0	-7.5	.	.	0.1	.	.	.	.
CN(C)Cc1c(C(=O)N/N=C/c2ccncc2)nnn1-c1nonc1N	0.0	12.2	-3.7	-0.5	-0.2	.	.	.	.
CCCC#Cc1ccc(CC[C@H]2O[C@H]3CC[C@@H](CO)O[C@H]3C[C@H]2NC(=O)CN2CCOCC2)cc1	2.6	-3.3	.	.	0.5	.	.	.	.
C[C@@H](NC(=O)c1nc[nH]c1C(=O)N[C@@H](CCCCNC(=O)OC(C)(C)C)C(=O)OC(C)(C)C)c1ccccc1	22.1*	42.8*	17.9	-12.6	-0.1	-0.9	0.4	37.3*	16.4*
O=S1(=O)N[C@H](Cc2ccccc2)COc2cc(Br)ccc21	0.4	-11.1	.	.	-0.3	.	.	.	.
COc1cccc(C=NN(C)c2c([N+](=O)[O-])cc(C(F)(F)F)cc2[N+](=O)[O-])c1O	11.8*	23.7*	31.9	.	-0.3	3.1	1.7	26.7*	15.9*
COC(=O)c1cc2cc(NS(=O)(=O)c3ccc(C)cc3)ccc2s1	14.8*	27.7*	21.0	0.2	0.5	8.6	2.8	17.0	10.3*
Cc1ccccc1NC(=O)OC1CCC12CCC(c1ccccc1)CC2 (stereo not given)	0.2	2.3	.	.	0.4	.	.	.	.
COc1ccc(S(=O)(=O)N2CCC(C(=O)N3CCc4ccccc4C3)CC2)cc1	-4.0	1.8	12.1	2.0	0.4	.	.	.	.
O=C1CCC(CNc2ccccc2)N1c1ccccc1 (stereo not given)	5.0	9.4	.	.	.	.	.	.	.
O=C1c2ccccc2C(=O)N1CCCCN(C(=O)c1cccc([N+](=O)[O-])c1)c1ccc(Cl)cc1	10.2*	25.8*	33.5	2.0	0.2	5.3	1.9	30.2*	14.1*
CN(C)S(=O)(=O)c1cccc(NC(=O)COC(=O)c2cccc(S(=O)(=O)N3CCc4ccccc4C3)c2)c1	10.8*	23.3*	29.0	-11.4	0.9	7.5	1.6	15.5	12.1*
Cc1ccc(NC(=O)c2cc(NC(=O)/C=C\C(=O)O)ccc2N2CCCCC2)cc1	18.6*	23.9*	7.5	-2.5	0.4	9.0	2.4	-10.0	1.4
COc1ccc2c(C(c3ccccc3O)C3CCCN3S(=O)(=O)c3ccc(C)cc3)cn(C)c2c1 (stereo not given)	1.9	8.8	.	.	-0.9	.	.	.	.
SMILES	ADAM17 inh	ADAM10 inh	FAS-TE inh	GRIN3A LBD mod	KLK7 zymogen act	ADAM10 confirm	ADAM17 ctr	ADAM10 ctr	ADAM17 confirm
N#Cc1ccccc1OCCN1C(=O)c2ccccc2C1=O	-3.3	-1.0	-1.0	1.1	0.1	.	.	.	.
CCOC(=O)c1c(CSc2ccc(C)cc2)oc2ccc(O)cc12	12.7*	30.4*	24.9	5.3	-0.4	12.4	4.3	46.0*	18.9*
CC(=O)c1cccc(-c2ccnc3c2CC(C(=O)Nc2ccc(Cl)cc2)O3)c1 (stereo not given)	8.7*	24.1*	43.4	.	0.0	3.4	0.9	11.5	7.3
Cc1ccc(C(=O)Nc2ncccc2C)o1	2.2	1.7	-7.1	0.5	0.0	.	.	.	.
COc1ccc(NC(=O)C2(C)Cc3c(-c4cccc(C(F)(F)F)c4)ccnc3O2)cn1 (stereo not given)	12.1*	25.8*	17.8	.	0.3	0.9	0.2	16.3	11.8*
COc1cc(OC)cc(C2=Cc3ccccc3C(CC(=O)c3ccco3)N2c2ccc(-c3cccnc3)cc2)c1 (stereo not given)	6.4	1.2	20.2	.	-5.6	.	.	.	.
